The subject of this test is VDR:RXRa (NR concentration 270 nM, RXRa partner concentration 90 nM). Briefly: PBM binding z-score (relative to random genomic background probes); higher = stronger binding; sequences stand for … in GC…GCGATTGACAGCGTAGAATGAAGG
As for the experimental part: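 Protein-binding microarray (Agilent 4x180K custom design, double-stranded 60-nt probes: 5' GC cap, 34-nt variable region, 24-nt constant primer region; full probe sequence given). Purified or IVT nuclear receptor:RXRα heterodimers (3:1 NR:RXRα, mostly 270:90 nM) or homodimers were incubated for 1 h in PBS with 2% milk and no ligand, then detected with Alexa488 antibodies. Fluorescence from o1-orientation probes (~5 replicates averaged) was converted to z-scores against 500 random hg19 background probes. Variable regions are seed direct-repeat (DR0–DR5) sites, all their single-nucleotide variants and half-site ablations.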
Take ATAGGTAGGTTATCGGGTCATTCAGTTTGCGCAT: the PBM binding z-score stood at 5.32. Under TAGCCTATGTCAGATCGGGCCAGTATACGCTATA stands -0.407. Under AGTCAAAGTTCATTTAGGTAACGTAAGATATGCT stands 4.97; under CTCGAAAGGTCGTGCTCAAGTGAGTATACCAAAC, 3.13. Under ACTCGGAGGACAAAGGTCAGAGATACGCCAGTGA stands 3.38; under AGAACGAGGGCACGCTGAGATGATAGCAGAGTAG, 0.702. Sequence GTACCAAGGTGACTAGGTCGTTGATGAGTAGGCG returned a PBM binding z-score of 0.346. Under TCTCGGAGGAAACGAAGGTCAGAGCTTTCCAGAG stands 0.66. The same measure for CCTAGCAGTCCAATCTGGGTCACTCAAGGCTTGA: 0.794.

Take ATCTCTAGGTAAGACTCAATTCAGTGAAGAACGC: the PBM binding z-score turned out to be 0.199. The same measure for GTACCAAGGTGAATAGGTTGTTGATGAGTAGGCG: 1.38. The same measure for TATACAGGGTCACAGGCCAGAGTACGAATGTCGA: 4.92; for TATACAGGGTCAAAGGCCAGAGAACGAATGTCGA: 4.77. Under ATCTCTAGGTAAGACTCAGTTCAGTGTAGAACGC stands 1.02; under ACTATTCGTTGACTTAGGGCAACCGATACGACGC, 0.325.

In the case of CCAGACAGGTGAAAGGAAACTCAGTCTGGTACGC, the PBM binding z-score is -0.116. TGAATGAGGTTATAAGATCAGGGACCGTTGCAAA gave a PBM binding z-score of 1.25.

Turning to ACTACCAGGCCAAGGGTCACTCAAGATTAGTCCG, the PBM binding z-score was 3.07. In turn, TCTGCTAGGTCAACGATGGGCAGCTAATCTGCTA showed a PBM binding z-score of 0.993.

Sequence GCTAGTTGGTCAGTAAAAGGACACACACCGGTCG returned a PBM binding z-score of -0.213. Under CGTCCAAGGTCAAAGGTCAGTTAAGAGATGACGG stands 6.49. The same measure for CGTCCAAGGTCAATGCTAGGTCTGTGAAAGCATT: 3.76; for CCTACTGGGCCACGAAAGGTCATTCATTCAGTGA: 4.43. Sequence ATCTCTAGGTAATGATAGTTCAGTGAATGCAAAT had a PBM binding z-score of 0.849. Under CTACGAAGGTGAACAAGGTCGTTGATTACTATTC stands 6.15; under ATCGAAAGGTCGAAGGTGAGTGTACCCACCCGAA, 3.05. Under CTCGAATGGTCGGTTGAGGTGAGTATACGGATAA stands -0.211; under TTAGCAAGGTGAAAGGTCGTTGATGCACGCCTTG, 2.93. AGAATGAAGTTACCAAAGATCAGGGAAACGCTTG: the PBM binding z-score is -0.38.

CCTGCTAGGTCAATCGTCAGCTAAAGCAGCTCGC displayed a PBM binding z-score of 0.744. Turning to TAGCCTATGTCATGCGGGCCAGTATAGTGTCGGC, the PBM binding z-score was -0.45. Under TAGCCTAGGTCATGCGAGCCAGTATAGTGTCGGC stands 1.92; under TTACCAAGGTGAGTTGAGGTCGTTGATCCAACTC, 4.05; under CGTTAAAGTTCAACTAAGGTAACGTAAAGCACGC, 4.58. The same measure for AATACAGGGTCAACGTAGGCCAGAGTACGCACAG: 5.06; for CATACAGGGTCAGCTAGGCGAGAGTAGGGACGGC: 2.57. The same measure for GCAGACAGATGAAACGCAGGTAACTCAGGGTGGC: -0.643. Sequence CAAACTAGGTCACGGAAGGTCAAAGTCGAATGAC showed a PBM binding z-score of 6.69. The same measure for CAAACTAGGTGACCGGAAGGTCAAAGTCCGCATG: 4; for AGTCAAAGTTCAGGACGAGGTTACGTAAAGCACG: 4.6.

The values are drawn from the supplement of paper PMC6555819.
